Measured values as given in PubChem BioAssay (Tox21).
Inconclusive results are not listed. Activity calls are given as the source filed them. Unless noted, calls follow the shape of the dose curve; as a rule, active = well fitted curve in the direction sought with a large enough effect in the repeat runs; inconclusive = weak or mixed curves; inactive = no such curve, though single readings can be large; an effect the other way counts as inactive or inconclusive.

What was measured:
[1] = qHTS assay to identify small molecule agonists of the TGF-beta/Smad signaling pathway - cell viability counter screen (AID 1346829); also: top concentration of the series differs between compounds; nearly all actives have a fitted effect of over 45% in size
How it was run: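 Tox21 qHTS format: SBE-bla HEK 293T cells treated with DMSO-dissolved compounds for 5 hr; CellTiter-Glo luminescence after 30 min at room temperature.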

[2] = qHTS assay to identify small molecule agonists of the TGF-beta/Smad signaling pathway (AID 1346859; active = well fitted activation curve with a large enough effect in the signal ratio in the repeat runs, not every such curve was filed as active; the % refers to the signal ratio; also: series mostly up to about 77 µM)
How it was run: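 Screening used HEK 293T SBE-bla cells at 4,000/well. Test agents: 5 hr, 37 C. Detection: FRET substrate, 2 hr RT, then excitation 405 nm with emissions at 460 and 530 nm.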

[3] = biological target: Thyrotropin-releasing hormone receptor (Homo sapiens) (UniProt P34981); assay: qHTS assay to identify small molecule antagonists of the thyrotropin-releasing hormone receptor (TRHR) signaling pathway (AID 1346877; active = well fitted inhibition curve with a large enough effect in the repeat runs, not every such curve was filed as active; also: series mostly up to about 51 µM)
Thyrotropin-releasing hormone receptor (Homo sapiens), sequence (P34981 whole entry, looked up): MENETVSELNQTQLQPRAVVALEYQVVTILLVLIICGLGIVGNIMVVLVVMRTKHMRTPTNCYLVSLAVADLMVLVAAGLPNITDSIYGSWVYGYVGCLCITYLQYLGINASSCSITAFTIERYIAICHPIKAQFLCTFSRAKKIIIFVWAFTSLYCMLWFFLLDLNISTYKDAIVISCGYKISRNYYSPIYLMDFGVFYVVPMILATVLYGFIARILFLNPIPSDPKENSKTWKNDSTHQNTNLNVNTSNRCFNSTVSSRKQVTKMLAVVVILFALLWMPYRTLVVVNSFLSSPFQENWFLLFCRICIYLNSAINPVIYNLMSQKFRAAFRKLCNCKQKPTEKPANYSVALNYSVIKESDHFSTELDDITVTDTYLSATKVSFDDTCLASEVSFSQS
How it was run: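 TRHR-expressing HEK293 cells were seeded, cultured 18 h at 37 °C, then loaded with calcium dye for 2 h. Compounds were pre-incubated 5 min at room temperature before 1 nM TRH (final) was added, and kinetic fluorescence was recorded for 3 min.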

[4] = biological target: Thyrotropin-releasing hormone receptor (Homo sapiens) (UniProt P34981); assay: qHTS assay to identify small molecule agonists of the thyrotropin-releasing hormone receptor (TRHR) signaling pathway (AID 1346891; calls by dose curve; also: series mostly up to about 58 µM)
How it was run: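 Readout was intracellular calcium fluorescence in TRHR-Hek293 cells. Cells were incubated 18 h, dye-loaded 2 h at 37 °C, and treated with compound in agonist mode.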

[5] = Human pregnane X receptor (PXR) small molecule agonists, qHTS cell viability counter screen (AID 1346977); also: nearly all actives have a fitted effect of over 50% in size
How it was run: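 In each well, the PXR reporter HepG2 line was checked for viability: CellTiter-Fluor reagent added 23hr post-dosing, fluorescence read after 1hr incubation at 37C.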

[6] = Caspase-3/7 induction in CHO-K1 cells by small molecules, qHTS cell viability counter screen (AID 1346979); also: nearly all actives have a fitted effect of over 35% in size
How it was run: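 Following a 5hr settling period, CHO-K1 cells at 1,500 per well received DMSO-dissolved compounds. Cell viability was quantified 16hr later by CellTiter-Fluor fluorescence, measured after 1hr with reagent at 37C.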

[7] = Caspase-3/7 induction in CHO-K1 cells by small molecules, qHTS assay (AID 1346980); also: nearly all actives have a fitted effect of over 15% in size
How it was run: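 Luminescent Caspase-Glo 3/7 read (30min, room temperature) quantified apoptosis induction. Cells were wild-type CHO-K1, treated with compound for 17hr at 37 C and 5% CO2.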

[8] = Caspase-3/7 induction in HepG2 cells by small molecules, qHTS cell viability counter screen (AID 1346981); also: series mostly up to about 92 µM; nearly all actives have a fitted effect of over 30% in size
How it was run: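 Wild-type HepG2 cells (2,000/well) were allowed to settle for 5 hr at 37 C, 5% CO2, then dosed with compounds in DMSO by pin transfer. After 16 hr at 37 C, CellTiter-Fluor was added and fluorescence read 1 hr later.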

[9] = biological target: Nuclear receptor subfamily 1 group I member 2 (Homo sapiens) (UniProt O75469); assay: Human pregnane X receptor (PXR) small molecule agonists, qHTS assay (AID 1346982); also: nearly all actives have a fitted effect of over 35% in size; also: potency is read from the fitted curve at half-maximal effect
Nuclear receptor subfamily 1 group I member 2 (Homo sapiens), sequence (O75469 whole entry, looked up): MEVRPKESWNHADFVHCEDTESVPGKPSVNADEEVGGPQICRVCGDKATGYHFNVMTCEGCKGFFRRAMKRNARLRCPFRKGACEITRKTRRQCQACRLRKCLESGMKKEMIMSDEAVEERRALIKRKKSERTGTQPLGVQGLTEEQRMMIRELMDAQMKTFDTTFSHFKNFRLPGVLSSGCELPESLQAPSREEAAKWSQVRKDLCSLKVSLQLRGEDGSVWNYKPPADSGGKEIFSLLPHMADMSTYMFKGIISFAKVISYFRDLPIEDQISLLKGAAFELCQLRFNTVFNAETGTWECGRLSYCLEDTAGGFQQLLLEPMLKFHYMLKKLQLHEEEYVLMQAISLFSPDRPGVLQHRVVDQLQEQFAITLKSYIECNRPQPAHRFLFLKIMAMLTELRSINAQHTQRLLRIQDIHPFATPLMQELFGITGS
How it was run: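 PXR-Luc HepG2 cells (CYP3A4 promoter-driven luciferase) were seeded in medium with 5% charcoal-stripped FBS, left 5 hr at 37 C, then exposed to compounds in DMSO for 24 hr. Luminescence was read after ONE-Glo addition.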

[10] = biological target: Cytochrome P450 2C19 (Homo sapiens) (UniProt P33261); assay: Cytochrome P450 Family 2 Subfamily C Member 19 (CYP2C19) small molecule antagonists: luciferase reporter qHTS assay (AID 1671197); also: nearly all actives have a fitted effect of over 65% in size; also: potency is read from the fitted curve at half-maximal effect; as to activity change, negative = inhibition: series mostly up to about 120 µM
Cytochrome P450 2C19 (Homo sapiens), sequence (P33261 whole entry, looked up): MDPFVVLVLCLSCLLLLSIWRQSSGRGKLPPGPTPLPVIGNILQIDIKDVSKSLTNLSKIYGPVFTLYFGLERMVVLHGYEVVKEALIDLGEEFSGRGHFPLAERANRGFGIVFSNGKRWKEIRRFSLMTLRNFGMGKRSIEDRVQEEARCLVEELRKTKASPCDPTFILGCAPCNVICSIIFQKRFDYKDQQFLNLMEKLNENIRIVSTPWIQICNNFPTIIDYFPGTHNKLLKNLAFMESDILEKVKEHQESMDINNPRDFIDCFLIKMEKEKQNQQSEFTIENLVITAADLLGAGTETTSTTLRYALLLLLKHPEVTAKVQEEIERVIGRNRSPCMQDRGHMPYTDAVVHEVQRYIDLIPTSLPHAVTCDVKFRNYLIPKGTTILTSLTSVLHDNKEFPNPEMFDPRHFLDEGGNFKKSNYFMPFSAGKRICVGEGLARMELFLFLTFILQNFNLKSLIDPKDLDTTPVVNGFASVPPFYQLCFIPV
How it was run: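 Relative luminescence units recorded 20 min after the detection reagent stopped a 1 h, 37C CYP2C19 reaction on proluciferin substrate, which was started by NADPH regeneration following 10 min room-temperature compound preincubation; ketoconazole positive control.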

[11] = biological target: Cytochrome P450 2C9 (Homo sapiens) (UniProt P11712); assay: Cytochrome P450 Family 2 Subfamily C Member 9 (CYP2C9) small molecule antagonists: luciferase reporter qHTS assay (AID 1671198); also: nearly all actives have a fitted effect of over 50% in size; also: potency is read from the fitted curve at half-maximal effect; as to activity change, negative = inhibition: series mostly up to about 120 µM
Cytochrome P450 2C9 (Homo sapiens), sequence (P11712 whole entry, looked up): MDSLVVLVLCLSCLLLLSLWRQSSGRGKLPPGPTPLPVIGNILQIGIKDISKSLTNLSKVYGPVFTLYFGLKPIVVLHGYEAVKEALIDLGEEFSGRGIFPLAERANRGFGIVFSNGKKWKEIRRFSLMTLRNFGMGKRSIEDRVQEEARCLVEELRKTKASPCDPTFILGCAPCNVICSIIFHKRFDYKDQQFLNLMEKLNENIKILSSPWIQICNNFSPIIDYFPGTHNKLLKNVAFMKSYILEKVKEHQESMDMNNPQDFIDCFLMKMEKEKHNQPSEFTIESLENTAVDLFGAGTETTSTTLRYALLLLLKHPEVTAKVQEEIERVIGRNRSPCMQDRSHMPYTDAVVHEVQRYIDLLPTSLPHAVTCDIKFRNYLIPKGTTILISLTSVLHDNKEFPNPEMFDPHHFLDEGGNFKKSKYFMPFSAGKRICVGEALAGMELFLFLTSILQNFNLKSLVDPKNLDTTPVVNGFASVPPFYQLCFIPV
How it was run: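 Enzyme-substrate mix preincubated with compound 10 min at room temperature; reaction started with NADPH regeneration solution, 1 h 37C. Luminescent luciferin product read after 20 min detection reagent.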

[12] = biological target: Cytochrome P450 1A2 (Homo sapiens) (UniProt P05177); assay: Cytochrome P450 Family 1 Subfamily A Member 2 (CYP1A2) small molecule antagonists: luciferase reporter qHTS assay (AID 1671199); also: nearly all actives have a fitted effect of over 50% in size; also: potency is read from the fitted curve at half-maximal effect; as to activity change, negative = inhibition: series mostly up to about 120 µM
Cytochrome P450 1A2 (Homo sapiens), sequence (P05177 whole entry, looked up): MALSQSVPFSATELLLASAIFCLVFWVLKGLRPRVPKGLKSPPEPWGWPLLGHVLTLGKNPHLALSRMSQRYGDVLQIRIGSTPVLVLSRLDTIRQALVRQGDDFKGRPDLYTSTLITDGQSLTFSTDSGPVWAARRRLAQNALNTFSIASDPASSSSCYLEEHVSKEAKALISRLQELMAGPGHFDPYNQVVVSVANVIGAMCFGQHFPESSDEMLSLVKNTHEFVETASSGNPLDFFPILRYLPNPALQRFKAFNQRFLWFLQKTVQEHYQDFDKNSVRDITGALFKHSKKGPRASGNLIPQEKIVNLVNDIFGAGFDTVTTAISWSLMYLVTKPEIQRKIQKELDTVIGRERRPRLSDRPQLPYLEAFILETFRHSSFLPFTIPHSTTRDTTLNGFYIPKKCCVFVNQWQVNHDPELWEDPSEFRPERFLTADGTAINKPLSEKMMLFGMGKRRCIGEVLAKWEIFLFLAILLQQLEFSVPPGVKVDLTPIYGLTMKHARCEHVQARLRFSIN
How it was run: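 Human CYP1A2 activity measured with a P450-Glo proluciferin substrate; compounds in DMSO preincubated 10 min at room temperature with enzyme-substrate mix, then NADPH regeneration system added for 1 h. Luciferin detection reagent, 20 min, luminescence read.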

[13] = biological target: Voltage-gated inwardly rectifying potassium channel KCNH2 (Homo sapiens) (UniProt Q12809); assay: Human Ether-a-go-go-Related Gene (hERG) channel small molecule antagonists: fluorescence cell-based qHTS assay (AID 1671200);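 also: hERG-expressing U2OS cells given a thallium stimulus after FluxOR II dye loading; series mostly up to about 77 µM; nearly all actives have a fitted effect of over 50% in size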
Voltage-gated inwardly rectifying potassium channel KCNH2 (Homo sapiens), sequence (Q12809 whole entry, looked up): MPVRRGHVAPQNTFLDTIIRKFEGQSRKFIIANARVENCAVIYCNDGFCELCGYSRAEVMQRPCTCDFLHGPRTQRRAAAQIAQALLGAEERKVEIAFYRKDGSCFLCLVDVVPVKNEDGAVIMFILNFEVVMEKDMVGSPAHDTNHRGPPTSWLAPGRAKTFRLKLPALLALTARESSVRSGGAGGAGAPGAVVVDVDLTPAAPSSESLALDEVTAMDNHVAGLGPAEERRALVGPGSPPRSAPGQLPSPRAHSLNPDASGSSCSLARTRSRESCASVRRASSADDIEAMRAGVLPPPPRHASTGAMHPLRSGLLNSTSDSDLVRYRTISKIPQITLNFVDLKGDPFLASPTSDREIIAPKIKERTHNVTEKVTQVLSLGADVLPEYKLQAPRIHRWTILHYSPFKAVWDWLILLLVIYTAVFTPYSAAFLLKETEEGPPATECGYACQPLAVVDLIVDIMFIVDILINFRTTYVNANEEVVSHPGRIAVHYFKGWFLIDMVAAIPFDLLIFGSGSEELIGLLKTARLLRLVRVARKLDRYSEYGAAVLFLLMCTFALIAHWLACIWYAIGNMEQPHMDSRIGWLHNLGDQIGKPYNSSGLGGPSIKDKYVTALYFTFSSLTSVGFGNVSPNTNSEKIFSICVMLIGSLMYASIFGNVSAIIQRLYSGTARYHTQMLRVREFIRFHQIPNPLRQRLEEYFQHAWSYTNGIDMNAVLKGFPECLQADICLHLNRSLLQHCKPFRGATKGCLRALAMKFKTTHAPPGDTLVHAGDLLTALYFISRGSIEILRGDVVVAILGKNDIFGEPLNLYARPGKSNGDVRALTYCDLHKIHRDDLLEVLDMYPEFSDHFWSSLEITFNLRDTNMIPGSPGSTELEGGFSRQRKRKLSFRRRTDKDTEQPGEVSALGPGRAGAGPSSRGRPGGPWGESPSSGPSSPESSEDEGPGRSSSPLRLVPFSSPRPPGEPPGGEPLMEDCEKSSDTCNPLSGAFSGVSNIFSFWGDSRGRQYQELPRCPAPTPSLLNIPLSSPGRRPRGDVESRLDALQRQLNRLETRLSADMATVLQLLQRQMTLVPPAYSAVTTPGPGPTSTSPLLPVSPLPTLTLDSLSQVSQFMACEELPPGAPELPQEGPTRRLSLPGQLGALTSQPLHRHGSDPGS
How it was run: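 In this thallium-flux screen, overnight-cultured U2OS cells bearing the channel are dye-loaded in darkness for an hour, rested 10 min at room temperature, and then monitored kinetically at 480/540 nm for two minutes post-stimulus.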

[14] = Caspase-3/7 induction in HepG2 cells by small molecules, qHTS assay (AID 1346978); also: nearly all actives have a fitted effect of over 15% in size
How it was run: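 Caspase-3/7 induction was measured by Caspase-Glo 3/7 luminescence (30 min, room temperature) after a 17 hr compound exposure of wild-type HepG2 cells seeded at 2,000 per well and pre-incubated 5 hr.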

[15] = biological target: Cytochrome P450 2D6 (Homo sapiens) (UniProt P10635); assay: Cytochrome P450 Family 2 Subfamily D Member 6 (CYP2D6) small molecule antagonists: luciferase reporter qHTS assay (AID 1671196)
Cytochrome P450 2D6 (Homo sapiens), sequence (P10635 whole entry, looked up): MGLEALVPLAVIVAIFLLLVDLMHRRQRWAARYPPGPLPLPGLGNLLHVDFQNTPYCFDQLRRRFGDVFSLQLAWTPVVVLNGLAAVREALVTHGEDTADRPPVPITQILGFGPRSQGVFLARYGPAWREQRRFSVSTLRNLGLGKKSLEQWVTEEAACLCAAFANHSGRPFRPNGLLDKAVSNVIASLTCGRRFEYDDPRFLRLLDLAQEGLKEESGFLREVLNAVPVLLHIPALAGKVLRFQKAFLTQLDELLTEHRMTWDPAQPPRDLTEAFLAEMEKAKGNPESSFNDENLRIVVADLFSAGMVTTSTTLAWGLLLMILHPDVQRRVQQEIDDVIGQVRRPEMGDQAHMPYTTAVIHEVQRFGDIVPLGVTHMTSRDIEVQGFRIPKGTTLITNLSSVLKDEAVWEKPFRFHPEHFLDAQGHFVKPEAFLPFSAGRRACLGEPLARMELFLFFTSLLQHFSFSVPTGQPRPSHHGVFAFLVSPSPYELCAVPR
How it was run: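 CYP2D6 enzyme–substrate mix was held with compound for 10 min at room temperature, then NADPH regeneration solution was added and the reaction ran 1 h at room temperature. Luciferin product was detected by luminescence after 20 min with detection reagent.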

[16] = biological target: Cytochrome P450 3A4 (Homo sapiens) (UniProt P08684); assay: Cytochrome P450 Family 3 Subfamily A Member 4 (CYP3A4) small molecule antagonists: luciferase reporter qHTS assay (AID 1671201); also: nearly all actives have a fitted effect of over 50% in size; also: potency is read from the fitted curve at half-maximal effect; as to activity change, negative = inhibition: series mostly up to about 120 µM
Cytochrome P450 3A4 (Homo sapiens), sequence (P08684 whole entry, looked up): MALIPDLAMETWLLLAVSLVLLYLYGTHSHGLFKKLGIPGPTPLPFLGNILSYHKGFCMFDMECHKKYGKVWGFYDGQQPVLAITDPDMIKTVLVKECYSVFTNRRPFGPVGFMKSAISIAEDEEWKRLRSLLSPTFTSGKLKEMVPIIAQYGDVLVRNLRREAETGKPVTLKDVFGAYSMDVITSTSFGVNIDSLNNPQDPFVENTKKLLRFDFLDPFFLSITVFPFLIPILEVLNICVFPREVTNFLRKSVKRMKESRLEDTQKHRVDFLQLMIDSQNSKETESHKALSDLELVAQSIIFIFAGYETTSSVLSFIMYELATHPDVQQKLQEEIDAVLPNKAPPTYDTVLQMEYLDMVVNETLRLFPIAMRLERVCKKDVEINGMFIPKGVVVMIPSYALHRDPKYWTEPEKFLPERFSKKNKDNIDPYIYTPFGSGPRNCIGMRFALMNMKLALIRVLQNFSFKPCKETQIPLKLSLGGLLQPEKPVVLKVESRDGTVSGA
How it was run: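 CYP3A4 activity was followed with a P450-Glo proluciferin substrate. Test compounds in DMSO were preincubated 10 min; NADPH regeneration then ran 1 h, and light output was read 20 min after detection reagent.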
% is scaled to controls: 0 for no effect and ±100 for the full control effect.

COc1ccc(OC)c(NC(=O)CC(C)=O)c1
inactive: outcome [1] | outcome [2] | outcome [3] | outcome [4] | Potency [5] | Potency [6] | outcome [7] | Potency [8] | Potency [13]
active: Potency [9] 54.5 µM | Potency [10] 15.9 µM | Potency [11] 31.7 µM | Potency [12] 15.9 µM

O=C1OC(=O)c2ccccc21
inactive: outcome [1] | outcome [2] | outcome [3] | outcome [4] | Potency [5] | outcome [14] | outcome [7] | Potency [8] | Potency [9] | Potency [15] | Potency [11] | Potency [12] | Potency [16]

CCN(CCO)c1cccc(C)c1
inactive: outcome [1] | outcome [2] | outcome [3] | outcome [4] | Potency [5] | outcome [14] | outcome [7] | Potency [8] | Potency [9]
active: Potency [10] 35.6 µM | Potency [12] 28.3 µM

CC(C)C(=O)Nc1cccc(C(F)(F)F)c1
inactive: outcome [1] | outcome [2] | outcome [3] | outcome [4] | Potency [5] | outcome [14] | outcome [7] | Potency [8] | Potency [9] | Potency [10] | Potency [11] | Potency [13] | Potency [16]
active: Potency [12] 7.76 µM

c1ccccc1
inactive: outcome [1] | outcome [2] | outcome [3] | outcome [4] | Potency [5] | Potency [6] | outcome [7] | Potency [8] | Potency [15] | Potency [10] | Potency [11] | Potency [12] | Potency [13]

C=CCCCCCCCCCCC
inactive: activity change, negative = cytotoxicity [1] -3.69% [at 6.97 µM] | activation [2] -3.71% [at 6.97 µM] | activity, negative = inhibition [3] 4.06% [at 4.65 µM] | activation [4] -0.423% [at 5.23 µM] | activity change, negative = cytotoxicity [5] -1.17% [at 8.39 µM] | activity change, negative = cytotoxicity [6] -0.387% [at 8.39 µM] | caspase-3/7 activation [7] 0.611% [at 8.39 µM] | activity change, negative = cytotoxicity [8] 0.644% [at 8.39 µM] | activation [9] -8.11% [at 8.39 µM] | activity change, negative = inhibition [15] -22.8% [at 10.5 µM] | activity change, negative = inhibition [10] 11.6% [at 10.5 µM] | activity change, negative = inhibition [11] -1.77% [at 10.5 µM] | activity change, negative = inhibition [12] -6.04% [at 10.5 µM] | activity change, negative = inhibition [13] 6.79% [at 6.97 µM]

O=S(=O)(O)SSS(=O)(=O)O
inactive: outcome [1] | outcome [2] | outcome [3] | outcome [4] | Potency [5] | Potency [6] | outcome [7] | Potency [8] | Potency [9] | Potency [13]
active: Potency [10] 35.6 µM | Potency [11] 71 µM | Potency [12] 44.8 µM

CCNC(=O)NCCCOc1cccc(CN2CCCCC2)c1
inactive: outcome [1] | outcome [2] | outcome [3] | outcome [4] | Potency [5] | outcome [14] | outcome [7] | Potency [8] | Potency [10] | Potency [12] | Potency [13]
active: Potency [9] 29.8 µM

O=C(O)Cc1cccc(-c2cc(CCCCCCc3ccc(O[C@H]4O[C@H](CO)[C@@H](O)[C@H](O)[C@@H]4O)c(-c4cccc(CC(=O)O)c4)c3)ccc2O[C@H]2O[C@H](CO)[C@@H](O)[C@H](O)[C@@H]2O)c1
inactive: activity change, negative = cytotoxicity [1] 10.8% [at 0.29 µM] | activation [2] -0.374% [at 0.29 µM] | activity, negative = inhibition [3] 0.417% [at 0.194 µM] | activation [4] -0.342% [at 0.218 µM] | activity change, negative = cytotoxicity [5] 17.5% [at 0.349 µM] | activity change, negative = cytotoxicity [6] 2.17% [at 0.349 µM] | caspase-3/7 activation [7] 1.55% [at 0.349 µM] | activation [9] -9.1% [at 0.349 µM] | activity change, negative = inhibition [15] 0.276% [at 0.435 µM] | activity change, negative = inhibition [10] 11.7% [at 0.435 µM] | activity change, negative = inhibition [11] 0.681% [at 0.435 µM] | activity change, negative = inhibition [12] -0.131% [at 0.435 µM] | activity change, negative = inhibition [13] -0.102% [at 0.29 µM]

SCCSCCS
inactive: outcome [1] | outcome [2] | outcome [3] | outcome [4] | Potency [5] | outcome [14] | outcome [7] | Potency [8] | Potency [15] | Potency [10] | Potency [11] | Potency [12] | Potency [13] | Potency [16]

FC(F)(F)c1ccc(Cl)cc1Cl
inactive: outcome [1] | outcome [2] | outcome [3] | outcome [4] | Potency [5] | Potency [6] | outcome [7] | Potency [8] | Potency [9] | Potency [15] | Potency [11] | Potency [12] | Potency [16]

C=CCOC(=O)c1ccc(C(=O)OCC=C)c(C(=O)OCC=C)c1
active: Potency [10] 0.159 µM | Potency [11] 0.399 µM | Potency [12] 6.33 µM | Potency [16] 1.78 µM
inactive: outcome [1] | outcome [2] | outcome [3] | outcome [4] | Potency [5] | Potency [6] | outcome [7] | Potency [8] | Potency [9] | Potency [13]
